Screens (PubChem BioAssay)
ALDH1A1 inh = blocks purified human ALDH1A1 activity; P00352; Purified ALDH1A1, NADH fluorescence, propionaldehyde substrate; Potency, µM (titrated, usually from 75.3 µM), usual class: inhibitors; 7.3% of 220,000 active
HPGD inh = HPGD (human) dehydrogenase inhibition | P15428 | purified HPGD, NADH fluorescence kinetic, PGE2 substrate | Potency, µM, actives largely listed as inhibitors | 4.3% of 150,000 active
Target sequence (P15428 whole entry, looked up): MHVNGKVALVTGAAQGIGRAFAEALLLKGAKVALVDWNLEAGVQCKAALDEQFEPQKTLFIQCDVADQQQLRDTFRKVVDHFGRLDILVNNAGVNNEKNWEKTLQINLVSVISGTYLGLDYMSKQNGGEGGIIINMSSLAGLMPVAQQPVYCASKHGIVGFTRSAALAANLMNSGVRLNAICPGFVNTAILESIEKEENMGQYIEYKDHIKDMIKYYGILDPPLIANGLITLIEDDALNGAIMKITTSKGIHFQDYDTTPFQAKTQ
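NADH formation kinetics: reaction with 30 uM PGE2 and 1 mM NAD+ (final), 20 nM enzyme, Tris-HCl pH 8 with Tween 20, after 15 min compound preincubation at room temperature. Fluorescence change, last versus first of five reads.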
IMPase inh = cell-permeable inhibitors of inositol monophosphatase (IMPase); AID 901; 120,000 tested, under 10 active; P97697; CHO-M1 cells, IP1 accumulation, HTRF TR-FRET ratio; inhibition (IP1 accumulation), % at 46.1 µM; active = well fitted curve in the direction sought with a large enough effect in the signal ratio, not every such curve was filed as active; inconclusive = small, poorly fitted or top-dose-only effect, or a change in a side signal; inactive = no such curve, though single readings can be large or run the other way; the % refers to the signal ratio;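 also: cells stimulated with carbachol in lithium chloride buffer; higher means more IMPase inhibition seen as more IP1 and lower FRET ratio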
Target sequence (P97697 whole entry, looked up): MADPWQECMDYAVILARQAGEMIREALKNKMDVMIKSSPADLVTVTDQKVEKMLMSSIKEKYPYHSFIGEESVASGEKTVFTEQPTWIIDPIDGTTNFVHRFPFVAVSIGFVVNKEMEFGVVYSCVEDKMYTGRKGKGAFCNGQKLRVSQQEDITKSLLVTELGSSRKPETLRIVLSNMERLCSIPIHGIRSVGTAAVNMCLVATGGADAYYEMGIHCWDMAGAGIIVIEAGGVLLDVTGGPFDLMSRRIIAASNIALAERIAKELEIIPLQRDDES
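In this qHTS, compounds (final up to 46 uM) act on CHO-M1 cells that are then activated through the M1 receptor with carbachol, in pH 7.4 buffer containing 50 mM LiCl, for 30 min. IP1 accumulation is quantified by the IP-One immunoassay.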
Numbers stand for hits; . = inactive; ? = inconclusive; / = no result shown; [ ] = remark or other dose. Most compounds without a hit are left out; they make up all but 9% or so of the library. Unless noted, calls follow the shape of the dose curve; as a rule, active = well fitted inhibition curve with a large enough effect (not every such curve was filed as active); inconclusive = small, poorly fitted or top-dose-only effect, or another doubt; inactive = no such curve, though single readings can be large or run the other way.

SMILES | ALDH1A1 inh | HPGD inh | IMPase inh
O=C(c1cc(-c2ccc(O)cc2)on1)N1CCc2ccccc2C1 | ? | 13µM | .
CCN(CC)S(=O)(=O)c1cccc(-c2nnc(SCC(N)=O)n2CCc2ccccc2)c1 | ? | . | ?
COc1ccc2c(C)cc(N3CCOCC3)nc2c1 | ? | ? | .
COc1ccc(C(=O)NNC(=S)NC(=O)c2ccc(Br)o2)cc1OC | . | / | /
CC1CCCC(NC(=O)COC(=O)c2c[nH]c(=O)[nH]c2=O)C1C (stereo unspecified) | ? | . | .
CCN(CC)C(=O)C1CCCN(Cc2ccc3c(c2)OCO3)C1 (stereo unspecified) | . | . | .
Cc1sc2ncnc(SC(C)C(=O)N3c4ccccc4Sc4ccccc43)c2c1C (stereo unspecified) | . | . | .
C(=N\C(/N=C/c1ccco1)c1ccco1)/c1ccco1 | ? | ? | .
S=c1[nH]nc(CSc2nc3ccccc3s2)n1Cc1ccccc1 | ? | 12.6µM | .
CCOC(=O)C1=C(N)OC2=C(C(=O)CC(C)(C)C2)C1c1cccnc1 (stereo unspecified) | . | . | .
COc1ccc(NC(=O)C2CC2)cc1NS(=O)(=O)c1ccc(F)cc1 | . | . | .
COC(=O)CCSc1cc(NCCOC(C)=O)c([N+](=O)[O-])c2nonc12 | . | . | /
CCCCCOc1ccc(Cn2c(=O)oc3ccc(C)cc32)cc1OC | / | / | .
COc1ccc(NC(=S)Nc2ccc(Oc3ccccc3)cc2)cc1 | ? | . | .
Cc1ccc(-n2c(SCC(=O)NCc3ccco3)nc3nc4c(cc3c2=O)COC(C)(C)C4)cc1 | 0.794µM | / | .
COc1ccc(-c2[nH]ncc2CN(Cc2nccn2C)C(C)C)c(F)c1 | 22.4µM | / | /
O=C(Nc1ccc(Br)cc1)N1CCCCCCC1 | . | . | .
Cc1ccc(S(=O)(=O)NCCCCCC(N)=O)cc1 | . | . | .
CC1CCC/C(=C\Nc2ccc(O)cc2)C1=O (stereo unspecified) | 8.9µM | ? | .
CCN1C(=O)/C(=C/c2ccc(N3CCCC3)cc2)NC1=S | 12.6µM | . | /
O=C(c1cc2c(s1)CCCCC2)N1CCN(c2ncccn2)CC1 | 14.1µM | . | .
Cc1cccc(CNc2cc(-c3ccccc3CN(C)C)ncn2)c1 | . | . | /
CC(NC(=O)COC(=O)c1ccc([N+](=O)[O-])s1)c1ccccc1 (stereo unspecified) | ? | . | .
Cc1sc2ncnc(SCc3ccc(C(=O)O)cc3)c2c1C | 40µM | / | /
O=C(CCC1CCCN(Cc2ccncc2)C1)NCc1ccc(F)c(F)c1 (stereo unspecified) | . | / | /
SMILES | ALDH1A1 inh | HPGD inh | IMPase inh
CCOc1ccc(NS(=O)(=O)c2ccc(OCC)c3ncccc23)cc1 | ? | . | .
COc1cccc(OCC(=O)Nc2ccccc2NC(C)=O)c1 | ? | . | .
NS(=O)(=O)c1ccc(Oc2ccc(S(N)(=O)=O)cc2)cc1 | . | / | /
COc1ccc(-n2c(=O)c(C)nc3cnc(Oc4ccccc4)nc32)cc1 | 2.5µM | . | /
Cc1ccnc(NC(=O)c2cccc(NS(=O)(=O)c3ccccc3C)c2)c1 | . | . | .
CN(Cc1ccncc1)C1CC(=O)N(c2ccc(Cl)cc2)C1=O (stereo unspecified) | . | . | .
O=C(NNC(=O)c1sccc1-n1cccc1)c1cccs1 | . | / | /
CC(Oc1ccc(-c2ccccc2)c(F)c1)c1ccn(S(=O)(=O)c2ccc(Br)cc2)n1 (stereo unspecified) | . | . | .
CSc1ccc(C2C(C#N)=C(N)N(c3ccccc3)C3=C2C(=O)CCC3)cc1 (stereo unspecified) | ? | . | .
O=C(N=C1c2ccccc2CN1c1ccc(F)cc1)c1ccc(Cl)nc1 | 28µM | . | .
CN(C)c1ccc(NC(=O)c2cccc(C(=O)Nc3ccc(N(C)C)cc3)n2)cc1 | 8.91µM | . | /
COc1cc(-c2nc3ccccc3c(=O)n2N)cc(OC)c1OC | . | . | .
Cc1cc(C)n(C(=O)CNC(=O)CCc2ccccc2)n1 | . | 16µM | .
CCOc1ccc(N=Nc2c(N)[nH][nH]c2=O)cc1 | 19µM | . | /
Cc1cc(-c2nnc(-c3cccc(Cl)c3)o2)no1 | . | / | /
Cc1ccc(-n2c(C)cc(/C=N/NC(=O)c3ccncc3)c2C)cc1 | ? | . | .
COC(=O)c1ccc(-n2cncn2)c(F)c1 | . | . | .
Cc1ccc(OCc2nc(C#N)c(NCCc3ccccc3)o2)cc1 | / | / | .
CN(C)c1ccc(-c2nc(Nc3ccncc3)c3ccccc3n2)cc1 | . | ? | /
COc1ccccc1NC(=O)Cn1cnc2c(oc3ccccc32)c1=O | . | . | .
Cc1cc(NC(=O)CN(c2cccc(C)c2C)S(=O)(=O)c2ccccc2)ccc1Br | / | / | .
O=C(CSc1ncn[nH]1)c1ccc2c(c1)OCCO2 | ? | . | .
CC(=O)Nc1ccc(S(=O)(=O)NC(=O)C23CC4CC(CC(C4)C2)C3)cc1 | . | . | .
Cc1cc(C(=O)CN2C(=O)CCC2=O)c(C)n1Cc1ccccc1 | 7.08µM | . | .
CCOc1ccc(N(CC(=O)N/N=C/c2cccnc2)S(C)(=O)=O)cc1 | . | / | /
SMILES | ALDH1A1 inh | HPGD inh | IMPase inh
CC(=O)OC[C@@H]1O[C@@H](O/N=C2/C[C@@H](O)[C@@H](O)[C@@H]3[C@@H]4C(=O)N([C@@H](C)c5ccccc5)C(=O)[C@H]4CC[C@H]23)[C@H](OC(C)=O)[C@H](OC(C)=O)[C@@H]1OC(C)=O | .[13.5 µM] | / | /
O=C(O)CCC(=O)N1CCc2cc(S(=O)(=O)NC3CCCC3)ccc21 | . | 13µM | .
COc1ccc(CNC(=O)C/C(C)=N/NC(=O)C(c2ccccc2)c2ccccc2)cc1 | 22µM | . | .
Cc1ccc(C2C(C(=O)c3sc(C)nc3C)=C(O)C(=O)N2CCN2CCOCC2)o1 (stereo unspecified) | ? | . | .
O=Cc1ccc2noc(-c3ccc(Cl)cc3)c2c1 | 22.4µM | . | .
CC(C)CC(C)c1cc(N)nc2nc3ccccc3n12 (stereo unspecified) | . | / | /
O=C1CN(C(=O)COc2ccccc2)CCN1 | . | . | .
CN(C)CCN1C(=O)c2ccccc2N(C)c2ccccc21 | . | / | /
CCn1ccnc1CN(C)Cc1cn[nH]c1-c1ccc(F)cc1F | . | / | /
CCN(C(=O)c1cc2ccccc2oc1=O)c1cccc(C)c1 | 14µM | ? | .
CCOC(=O)c1c(C)oc2c1c(CN1CCN(C(=O)OCC)CC1)c(O)c1ccccc12 | 1.6µM | . | /
Cc1ccc(S(=O)(=O)N[C@H](C(=O)OCn2nnc3ccccc3c2=O)C(C)C)cc1 | . | . | .
O=C(O)c1cc2c(s1)CCCC2 | . | . | .
CC1CCOC(c2coc3ccccc3c2=O)O1 (stereo unspecified) | 20µM | . | /
CCSc1nc2c(c(=O)n1CC)SC(C)C2 (stereo unspecified) | . | . | .
CCOC(=O)C1CCCN(Cc2nc3ccc([N+](=O)[O-])cc3c(=O)n2-c2ccc(OC)cc2OC)C1 (stereo unspecified) | . | / | /
COc1ccc(N2C(=O)CC(Sc3ncn[nH]3)C2=O)c(OC)c1 (stereo unspecified) | 14µM | / | .
O=S(=O)(NCc1ccccn1)c1ccc(Cl)s1 | . | / | /
CCOC(=O)/C(=C\c1cn(C)c2ccccc12)[N+](=O)[O-] | 6.3µM | 3.5µM | .
CCOc1ccc(-n2cccc2C=O)cc1 | ? | . | .
